Screening data: PubChem BioAssay, The Scripps Research Institute Molecular Screening Center
Hits are enriched below; roughly 5.7% of the tested compounds scored in any of these assays.
ssDAF12 agonist: S. stercoralis DAF-12 nuclear receptor activators, primary screen, cell-based, luminescence, HEK293, GRIP1 co-expression, lit1-tk-luc; Nuclear hormone receptor DAF-12 (Strongyloides stercoralis); HEK293 ssDAF-12/GRIP1 lit1-tk-luc reporter; % of 3 µM dafachronic acid response; activation, % at 6.8 µM; 370,000 tested, 1% active;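 active means activation above the mean over all tested compounds plus 3 SD, cut at about 0.9% in these data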;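 further: 0% = DMSO-only wells and 100% = 3 µM delta7-dafachronic acid wells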
hgDAF12 agonist: H. glycines DAF-12 receptor agonists, primary screen, cell-based, luminescence, HEK293, GAL4 fusion, UAS-luciferase. Nuclear hormone receptor DAF-12 (Heterodera glycines), GAL4 fusion. HEK293 GAL4-hgDAF12 UAS-luciferase reporter, agonist luminescence; normalized to butyrate control. activation, % at 6.8 µM. 370,000 tested, 1.8% active. AID 687014, 2013;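 active means activation above a cutoff set at the mean of all screened compounds plus 3 SD, cut at about 10% in these data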;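 further: 0% = DMSO wells and 100% = sodium butyrate wells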
DAX1 inh-1: DAX1 (NR0B1) inhibitors on StAR promoter, primary screen, cell-based, luminescence, SF-1 (NR5A1), full-length DAX-1. HEK293T StAR-luciferase reporter, SF-1/DAX-1 repression relief. inhibition, % at 6.8 µM. 370,000 tested, 1.1% active;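 active means inhibition above the mean over all tested compounds plus 3 SD, cut at about 3.6% in these data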;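 further: 0% = DAX-1 cells with DMSO and 100% = cells lacking DAX-1 with DMSO; higher inhibition means more luminescence from relief of DAX-1 repression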
DAX1 inh-2: DAX1 (NR0B1) inhibitors, primary screen, cell-based, HEK293, Gal4-DAX1, luciferase luminescence; inhibition, % at 6.75 µM; HEK293 Gal4-DAX1 luciferase reporter; AID 504766, 2011; 340,000 tested, 0.99% active; Nuclear receptor subfamily 0 group B member 1 (Homo sapiens), P51843;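 active means inhibition above the mean over all tested compounds plus 3 SD, cut at about 4.2% in these data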;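 further: 0% = DAX1-transfected cells with DMSO and 100% = empty-vector control cells with DMSO; inhibition shows as a rise in luminescence from relieved DAX1 repression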
Target sequence (P51843 207-470 limits assumed): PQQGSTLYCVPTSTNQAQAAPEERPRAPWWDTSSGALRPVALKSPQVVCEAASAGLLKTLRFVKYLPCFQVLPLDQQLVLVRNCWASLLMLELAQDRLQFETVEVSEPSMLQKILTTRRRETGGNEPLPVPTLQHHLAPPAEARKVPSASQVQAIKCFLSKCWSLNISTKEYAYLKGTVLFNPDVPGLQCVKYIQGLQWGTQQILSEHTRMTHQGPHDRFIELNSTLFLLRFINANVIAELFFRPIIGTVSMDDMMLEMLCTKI
hcDAF12 agonist: H. contortus DAF-12 nuclear receptor activators, primary screen, cell-based, luminescence, HEK293, lit1-tk-luc reporter; HEK293 hcDAF-12 lit1-tk-luc reporter; 0% DMSO, 100% Δ7-dafachronic acid; activation, % at 6.8 µM; 370,000 tested, 1.4% active; AID 652067, 2013;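 active means activation above the mean of all tested compounds plus 3 SD, cut at about 5.5% in these data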;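 further: 100% = response to 3 µM Δ7-dafachronic acid high control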
AHR act: AHR activators, primary screen, cell-based, luminescence, luciferase reporter, human | 320,000 tested, 2.5% active | AID 2796, 2010 | Aryl hydrocarbon receptor (Homo sapiens), P35869 | AHR-responsive luciferase reporter cells | activation, % at 5 µM; in the data active means activation above about 47%;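 further: 0% = vehicle wells and 100% = reference agonist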
AHR act cf: AHR activators, confirmation, cell-based, luminescence, luciferase reporter, human; shares compounds with AHR act; human cells, AHR-responsive luciferase reporter; activation, % at 9 µM; 2,300 tested, 87% active; AID 2845, 2010; in the data active means activation above about 49%;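 further: HepG2 hepatoma cells carrying a DRE-driven firefly luciferase reporter; 0% = vehicle wells and 100% = reference agonist wells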
PXR act counter: human PXR activators, counter-screen for AHR activator project, cell-based, luciferase luminescence; AID 434939, 2010; activation, % at 11.6 µM; 2,300 tested, 88% active; shares compounds with AHR act; cell-based PXR reporter; in the data active means activation above about 11%;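 further: human hepatoma DPX-2 cells expressing full-length human PXR; 0% = DMSO and 100% = reference agonist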
Target sequence (O75469 whole entry, looked up): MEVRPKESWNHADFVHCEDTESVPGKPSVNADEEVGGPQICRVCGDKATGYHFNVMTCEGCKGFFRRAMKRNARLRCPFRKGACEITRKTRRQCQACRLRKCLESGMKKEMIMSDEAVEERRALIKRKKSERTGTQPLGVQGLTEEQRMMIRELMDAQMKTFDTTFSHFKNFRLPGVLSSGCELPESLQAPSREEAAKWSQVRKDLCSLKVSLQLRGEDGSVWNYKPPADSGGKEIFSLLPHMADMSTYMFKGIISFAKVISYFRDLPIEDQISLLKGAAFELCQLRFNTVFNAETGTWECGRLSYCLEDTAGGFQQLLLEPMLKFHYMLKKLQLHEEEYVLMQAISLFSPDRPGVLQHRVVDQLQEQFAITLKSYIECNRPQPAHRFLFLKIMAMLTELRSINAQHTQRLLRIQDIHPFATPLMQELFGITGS
Starred values were filed as active, the others as inactive; / = not tested or not shown.

SMILES	ssDAF12 agonist	hgDAF12 agonist	DAX1 inh-1	DAX1 inh-2	hcDAF12 agonist	AHR act	AHR act cf	PXR act counter
CCC1=NN=C(c2ccc(F)cc2)C(c2c[nH]c3ccccc23)N1O (stereo unspecified)	0.9*	5.4	-0.6	-0.1	4.5	86.7*	78.5*	19.9*
NC1=NC(=Nc2cccc(Cl)c2)c2ccccc21	-1.0	-3.3	-0.5	0.6	-1.8	1.5	/	/
O=C(CCN1C(=O)c2cccc3cccc(c23)C1=O)Nc1ccccc1	-1.2	6.2	0.4	0.8	0.6	27.9	/	/
CCOc1ccc(S(=O)(=O)N2CCC(C(=O)NCc3ccccn3)CC2)cc1C	-0.8	-0.8	-0.1	1.8	-0.1	-0.4	/	/
Cc1nc(N2N=C3/C(=C/c4ccc(F)cc4)CCCC3C2c2ccc(F)cc2)sc1C(=O)N(C)C (stereo unspecified)	-0.9	-2.2	0.3	-0.2	-0.1	92.0*	93.0*	114.7*
CCc1noc(C)c1C(=O)Nc1cc(S(=O)(=O)N(CC)CC)ccc1N1CCOCC1	-0.5	0.2	-0.1	2.3	-0.8	5.9	/	/
COc1ccccc1C(=O)NC(=O)COC(=O)C1CC2CCCC(C1)C2=O (stereo unspecified)	-0.8	-1.5	2.3	0.8	-0.4	/	/	/
C/C(=N\NC(=S)NC(C)C)c1cccc([N+](=O)[O-])c1	-1.7	2.6	-1.0	1.1	-1.9	0.5	/	/
Cc1nc(C)c(C(=O)N/N=C/c2cn(C)c3ccccc23)s1	-1.4	-2.4	-1.5	-0.9	-2.1	96.9*	62.5*	22.8*
CCCNC(=O)c1ccc2c(=O)n(Cc3ccco3)c(=S)[nH]c2c1	-1.7	-3.5	-0.1	0.6	0.7	87.7*	70.0*	34.3*
C=C1C(=O)O[C@@H]2C[C@@H](C)[C@@H]3C=CC(=O)[C@@]3(C)[C@@H](OC(C)=O)[C@H]12	-2.4	-11.1	-3.2	/	-4.9	81.0*	-13.6	283.4*
Cc1ccccc1-c1noc(-c2cccs2)n1	-0.6	1.9	0.3	0.4	3.8	19.2	/	/
Cc1nn(CC(=O)NNC(=O)c2cccc(Br)c2)c(C)c1[N+](=O)[O-]	-1.4	1.1	-0.2	0.2	-0.4	1.9	/	/
O=C(Nc1ccc2c(c1)OCO2)c1ccncc1	-0.5	2.4	0.2	1.3	-0.1	102.7*	74.3*	/
Cc1ccc(NCCC(=O)c2cccs2)cc1Cl	0.3	11.8*	0.8	0.8	4.1	86.4*	69.0*	11.6*
O=C(Nc1ccccc1C(=O)N/N=C/c1ccc(O)cc1)c1ccccc1	-0.2	5.1	1.9	-1.2	1.7	102.6*	88.3*	28.3*
Cc1[nH]c2ccccc2c1CCC(N)=O	-1.2	2.7	-0.9	0.8	-0.1	2.9	/	/
Cc1cc(C)n(CC(C)NC(=O)CCc2nnc(CCc3ccccc3)o2)n1 (stereo unspecified)	-0.9	0.9	-0.7	1.9	-0.9	-0.7	/	/
N#Cc1c(-c2ccc(Br)cc2)cc(-c2cccnc2)nc1N	-1.0	-0.9	-0.5	1.8	-2.6	93.1*	72.8*	18.3*
CNC(=O)c1[nH]cnc1C(=O)Nc1ccc(Cl)cc1	0.8	3.0	-0.2	-0.4	2.9	121.3*	172.1*	34.9*
COC(=O)Nc1nnc(-c2ccccc2OC)s1	0.4	5.5	0.8	2.3	4.9	107.0*	139.6*	16.8*
COc1ccccc1NC(=O)c1nc[nH]c1C(=O)Nc1ccccc1OC	-0.7	0.3	0.2	0.8	-1.0	108.5*	53.3*	19.0*
CC(C)NC(=O)COc1ccc(S(=O)(=O)N2CCCC2)cc1	-0.8	0.3	-0.3	-0.7	-1.2	87.0*	-3.5	15.6*
Cc1c(CN2CCC(n3nccc3NC(=O)C3CC3)CC2)[nH]c2ccccc12	-0.9	0.6	0.1	0.6	1.3	85.0*	81.5*	43.2*
CCOC(=O)c1c2ccc(OCC(=O)NN)cc2n2ccccc12	-1.6	2.5	-0.2	-0.1	-0.3	86.1*	89.7*	11.7*
SMILES	ssDAF12 agonist	hgDAF12 agonist	DAX1 inh-1	DAX1 inh-2	hcDAF12 agonist	AHR act	AHR act cf	PXR act counter
Cn1cc([C@]2(O)C(=O)Nc3c(F)cccc32)c2ccccc21	0.3	-2.1	0.2	/	1.8	/	/	/
COc1ccc(OC)c(Nc2nc(NCCC(C)C)nc(N)c2[N+](=O)[O-])c1	-1.6	0.4	0.2	-0.5	-1.7	20.3	/	/
C/C(=C\c1ccc(Br)cc1)C(=O)c1c(C)cc(C)[nH]c1=O	-1.0	0.6	-0.8	-2.1	-0.3	/	/	/
COc1cc2ccccc2cc1C(=O)N/N=C/c1ccc2c(c1)OCO2	-1.2	2.0	-2.1	-0.2	-2.5	/	/	/
O=C(NNC(=O)c1sccc1-n1cccc1)c1cccc(Cl)c1	-1.4	-1.3	0.8	0.6	1.1	133.3*	113.6*	100.5*
Cc1cc(C)c2cccc(N)c2n1	-0.9	-0.9	0.1	0.1	2.1	7.6	/	/
O=C(NCCN1C(=O)C2C3C=CC(C3)C2C1=O)N1CCCCC1 (stereo unspecified)	-0.1	-1.2	0.6	-1.2	-2.9	91.9*	5.7	21.1*
CN(C)CCCN1C(=O)c2cccc3cccc(c23)C1=O	-0.3	3.8	0.5	0.1	4.0	141.0*	162.7*	/
CCC(C)C(=O)Nc1nc(C)c(-c2csc(Nc3ccccc3OC)n2)s1 (stereo unspecified)	-1.2	0.7	0.5	1.2	-0.5	109.9*	84.6*	51.0*
O=C(Nc1ccccc1OCc1ccccc1)c1ccccc1Br	-1.2	1.7	-0.6	1.0	-1.3	103.3*	104.9*	42.8*
O=C(NNC(=O)c1sccc1-n1cccc1)Nc1ccccc1	-1.1	0.9	0.0	3.9	1.6	92.2*	126.5*	60.9*
